Source: PubChem
Shown are actives, neighbours in structure and some others; about 10% of the full set was active somewhere.
KinaseGlo FLuc – Counterscreen for Luciferase (Kinase-Glo TM) Inhibition | Kinase-Glo luciferase, ATP luminescence, 8 min | Luciferin 4-monooxygenase (Photuris pensylvanica), Q27757 | Potency, µM (titrated, usually from 38.3 µM), most hits filed as inhibitors | hit rate 0.28% among 200,000 | AID 1379, 2008; active = well fitted inhibition curve with a large enough effect; inconclusive = small, poorly fitted or top-dose-only effect; note: nearly all actives have a fitted effect of over 60% in size
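Luminescence was the read-out, taken after 8-minute incubation at ambient temperature. Luciferase turned over luciferin with 10 uM ATP in imidazole pH 7.2 buffer containing KCl, MgCl2, Tween 20 and BSA.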
ALDH1A1 block – qHTS Assay for Inhibitors of Aldehyde Dehydrogenase 1 (ALDH1A1); Aldehyde dehydrogenase 1A1 (Homo sapiens), P00352; Purified ALDH1A1, NADH fluorescence, propionaldehyde substrate; Potency, µM (titrated, usually from 75.3 µM), usual class: inhibitors; hit rate 7.3% among 220,000
PNC inhibitor – High Content Assay for Compounds that inhibit the Assembly of the Perinucleolar Compartment; PC3M PTB-GFP, PNC prevalence imaging, 16 h; active compounds read low; activity change (PNC), negative = inhibition, % at 10 µM; hit rate 3.1% among 140,000; AID 2417, 2010;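 active = readout at or below -70, meaning at least 70% loss of cells showing the perinucleolar compartment, a nuclear body marking cancer cells; inconclusive = readout between -30 and a set limit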
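Read-out is percentage of cells bearing a perinucleolar compartment, from automated 20x imaging of fixed, Hoechst-stained PC3M PTB-GFP cells. Cells were seeded 4 h, then exposed 16 h to compound (23 nl of library stock) in duplicate plates.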
LMNA splice mod – qHTS Assay for Modulators of Lamin A Splicing. HeLa LMNA splicing GFP/RFP minigene ratio, 48 h. Potency, µM (series often up to 46.1 µM), most hits filed as inhibitors. hit rate 0.01% among 200,000; active = well fitted inhibition curve with a large enough effect in the signal ratio, with a control signal flat, not every such curve was filed as active; inconclusive = small, poorly fitted or top-dose-only effect, or effect the other way, or a change in a side signal; the % refers to the signal ratio
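S3 HeLa stable clones carrying a lamin A-EGFP splicing minigene plus DsRed2 were seeded at 600 cells/well in Opti-MEM with 2% FBS, pin-dosed and incubated 48 h at 37°C. Acumen cytometry (488 nm) gave the GFP/RFP total-intensity ratio.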
HPGD inh – qHTS Assay for Inhibitors of HPGD (15-Hydroxyprostaglandin Dehydrogenase); 15-hydroxyprostaglandin dehydrogenase [NAD(+)] (Homo sapiens), P15428; purified HPGD, NADH fluorescence kinetic, PGE2 substrate; Potency, µM, usual class: inhibitors; hit rate 4.3% among 150,000; AID 894, 2007
Target sequence (P15428 whole entry, looked up): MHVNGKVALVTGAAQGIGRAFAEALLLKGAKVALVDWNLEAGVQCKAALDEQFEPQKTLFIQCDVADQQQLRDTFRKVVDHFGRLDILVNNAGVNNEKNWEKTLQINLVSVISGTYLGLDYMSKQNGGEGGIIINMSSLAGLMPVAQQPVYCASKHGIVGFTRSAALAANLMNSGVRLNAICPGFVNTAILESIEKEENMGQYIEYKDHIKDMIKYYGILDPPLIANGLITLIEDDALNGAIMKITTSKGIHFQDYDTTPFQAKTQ
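NADH formation kinetics: reaction with 30 uM PGE2 and 1 mM NAD+ (final), 20 nM enzyme, Tris-HCl pH 8 with Tween 20, after 15 min compound preincubation at room temperature. Fluorescence change, last versus first of five reads.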
A number is an active result; – = inactive; ? = inconclusive; · = no result given; [ ] = dose if it differs, or a comment. Unless noted, calls come from the whole dose curve; as a rule, active = well fitted inhibition curve with a large enough effect (not every such curve was filed as active); inconclusive = small, poorly fitted or top-dose-only effect, or another doubt; inactive = no such curve, though single readings can be large or run the other way.

SMILES	KinaseGlo FLuc	ALDH1A1 block	PNC inhibitor	LMNA splice mod	HPGD inh
COc1ccc(C(C)=O)cc1CSC(=N)N	–	?	·	·	·
CC(C)[C@@H](CC(=O)N[C@@H]1CCCC[C@H]1C(=O)N[C@H](CC(=O)N[C@@H](CCC(=O)O)CC(=O)O)Cc1c[nH]c2ccccc12)NC(=O)C[C@H](Cc1ccccc1)NC(=O)[C@@H]1CNCC[C@H]1N	–	–	·	·	–
CN(C)S(=O)(=O)c1ccc2c(c1)c(=O)c(C(=O)NCCCN1CCCCCC1)cn2C	–	15µM	–	–	–
Cc1cccc(N2C(=O)CS(=O)(=O)C23C(=O)N(Cc2c(F)cccc2Cl)c2ccccc23)c1 (stereo not drawn)	·	·	·	–	·
CCOC(=O)C1CCCN(S(=O)(=O)c2ccc(S(N)(=O)=O)cc2)C1 (stereo not drawn)	–	?	·	–	·
C[C@@H](C(=O)NCC1CC1)[C@@H]1C[C@@]1(C)[C@@H](NC(=O)OCc1ccccc1)c1ccccc1	–	–	–	–	–
O=C(O)CCCC(=O)Nc1ccc(Cl)cc1	–	28µM	·	·	·
Cc1ccc(-n2c(SCn3nnc4ccccc4c3=O)nnc2-c2cccnc2)c(C)c1	–	22µM	–	–	–
CCCS(=O)(=O)N1CCCC(C(=O)NCCc2ccc(OC)c(OC)c2)C1 (stereo not drawn)	–	–	-92	–	–
Cc1cccc(OCC(=O)Nc2cccc(C(=O)OCc3cc(=O)n4nc(C(C)C)sc4n3)c2)c1	·	·	·	–	·
O=C(/C=C/c1ccc(Br)o1)OCc1ccccc1	–	?	–	–	–
CCOC(=O)c1ccc(NC(=O)COC)cc1	–	–	-89	–	–
CCc1cccc(OCCN2CCCC2)c1	–	22µM	?	–	–
Cn1cccc1/C=C1\SC(=S)N(NC(=O)c2ccccc2Cl)C1=O	–	–	–	–	–
COC(=O)CC1c2ccccc2C(Cc2ccc(OC)cc2)C(C)N1C(=O)OC (stereo not drawn)	–[7.66 µM]	–[13.5 µM]	·	–[9.22 µM]	–
NS(=O)(=O)c1cc(C(=O)O)c(O)c2ccccc12	–[7.66 µM]	–[13.5 µM]	·	·	–
Nc1cc(Cl)ccc1N1CCCCC1	–	–	·	–	·
O=C(CSc1nccc(=O)[nH]1)Nc1ccc(F)c(Cl)c1	–	?	?	–	–
COc1ccc(C)cc1Nc1cc(C)nc2ncnn12	–	–	?	–	5µM
CCc1cccc(OCCn2ccnc2)c1	–	?	-90	–	–
CCN(CC)C(=O)c1sc(NC(=O)c2ccc(Br)o2)c(C(=O)OC)c1C	–	?	–	–	16µM
COC(=O)c1sccc1NC(=S)N1CCC(C)CC1	–	20µM	–	–	–
Cc1cc(C)c2c(N)c(C(=O)N3CCCCCC3)sc2n1	–	?	–	–	1.6µM
CCN(CC)c1ccc(C(=O)OCc2c(C)noc2C)cc1	–	–	·	–	·
COC(=O)C(CC(C)C)NC(=O)c1ccc([N+](=O)[O-])c(C)c1 (stereo not drawn)	–	–	–	–	–
SMILES	KinaseGlo FLuc	ALDH1A1 block	PNC inhibitor	LMNA splice mod	HPGD inh
O=[N+]([O-])c1ccc(-c2nc(-c3ccc(F)cc3)c(-c3ccncc3)[nH]2)cc1	–	?	·	?	–
CC1CCN(C(=O)c2ccc(COc3ccccc3Cl)o2)CC1	–	?	–	–	16µM
Cc1cc(C(=O)N[C@H](c2ccccc2)[C@@]2(C)C[C@@H]2[C@@H](C)C(=O)Nc2ccc3ccccc3c2)n(C)n1	–	16µM	–	?	–
CN(C)N1C(=O)CC(N2CCCC2)C1=O (stereo not drawn)	–	22µM	·	·	·
O=S(=O)(c1cc(Cl)ccc1Cl)N1CCCCC1	–	–	?	–	–
O=C(NCCOc1ccc(Cl)cc1)C1CC(=O)N(c2ccc(F)cc2)C1 (stereo not drawn)	–	25µM	–	?	–
COc1cccc(C2c3c(oc4ccc(Cl)cc4c3=O)C(=O)N2c2cc(C)on2)c1OC (stereo not drawn)	–	–	-136	?	–
CC1(C)CC(=O)C(/C=N/n2c(C(F)(F)F)nc3ccccc3c2=O)=C(O)C1	–	25µM	?	–	–
CSC(=[SH+])N=N/C(=C1/C=CC=CN1)c1ccccn1.[Cu][Br]	–[7.66 µM]	0.63µM	·	·	?
CCCOc1ccc(N2C(=O)CC(N(Cc3ccc(OC)cc3)C(=S)Nc3ccccc3)C2=O)cc1 (stereo not drawn)	–	–	–	–	–
Cc1onc(-c2ccccc2)c1CNS(=O)(=O)c1cccc(Br)c1	·	2.8µM	·	·	·
COC(=O)CN1C(=O)C2(C(C#N)=C(N)Oc3ccccc32)C2=C1CC(C)(C)CC2=O (stereo not drawn)	–	6.31µM	–	–	–
Cc1cc2c(=O)n(Cc3ccco3)c(SCC(=O)c3ccc(Cl)s3)nc2s1	–	15.8µM	?	–	28.2µM
CC(C)CCNc1nc2c(c(=O)n(Cc3cccc(F)c3)c(=O)n2C)n1C	–	12.6µM	–	?	?
CO[C@H]1COC(=O)[C@H]2CCCN2C(=O)C/C=C\[C@@H](C)[C@H](OC)COC(=O)[C@@H](OCc2ccccc2)/C=C\[C@@H]1C	·	–[13.5 µM]	·	·	·
COc1ccc(NS(=O)(=O)c2ccc(OCC(=O)N3CCOCC3)cc2)cc1	–	–	?	?	–
Cc1ccc(S(=O)(=O)N2c3ccccc3CC2C)cc1 (stereo not drawn)	–	–	·	?	·
Cc1cc(-c2ccc(N=Nc3ccc4c(S(=O)(=O)O)cc(S(=O)(=O)O)c(N)c4c3O)c(C)c2)ccc1N=Nc1ccc2c(S(=O)(=O)O)cc(S(=O)(=O)O)c(N)c2c1O	10µM	?	·	·	5.01µM
COc1cc(C(=O)NCCc2ccc3c(c2)OCCO3)ccc1OCC(=O)N1CCOCC1	–	22µM	–	–	–
O=C(O)Cc1c[nH]c2ccc(F)cc12	–[7.66 µM]	–[13.5 µM]	·	·	–
O=C(O)c1cc(-c2cccc(Cl)c2)nc2nc(N3CCCCC3)sc12	–	?	-86	–	?
Cc1cc([N+](=O)[O-])c2[nH]c(C(=O)N/N=C/c3ccccc3C(=O)O)c(-c3ccccc3)c2c1	–	1.41µM	–	?	?
O=c1ccc2cc3c([nH]c4ccc(Br)cc43)oc-2c1O	–	7.94µM	–	–	15.8µM
COc1ccc(C(=O)N2CCC3(CCCN(Cc4ccccc4OC)C3)CC2)cc1	–	–	·	·	–
CCC(CC)C(=O)Nc1nnc(SCc2cc(=O)n3cccc(C)c3n2)s1	·	·	·	–	·
SMILES	KinaseGlo FLuc	ALDH1A1 block	PNC inhibitor	LMNA splice mod	HPGD inh
C[C@H](CO)NC(=O)[C@H](C)[C@H]1C[C@]1(C)[C@H](NC(=O)OCc1ccccc1)c1ccccc1	–	22µM	–	–	–
O=C(/C=C/c1ccc(O)c(O)c1)O[C@@H]1C[C@@](O)(C(=O)O)C[C@H](O)[C@@H]1O	–	?	·	·	–
CCn1c(=O)c([N+](=O)[O-])c(NCCN(C)C)c2ccccc21	–	11.2µM	·	·	·
NC(Cc1ccccc1)=NCC(=O)O	–[7.66 µM]	–[13.5 µM]	·	·	–
c1ccncc1	·	–	·	·	–
O=c1[nH]c2cc3c(cc2cc1C(c1nnnn1Cc1ccccc1)N1CCCc2ccccc21)OCO3 (stereo not drawn)	–	–	-118.9	–	–
Cc1ccc(NC(=O)CN2C(=O)CCc3cc(S(=O)(=O)N4CCOCC4)ccc32)c(C)c1	·	·	·	–	·
O=C(NCCc1ccccc1)c1ccc(Br)o1	–	?	–	–	?
Cc1c(C(=O)N(C)C)sc2c1c(=O)n(-c1ccccc1C(F)(F)F)c(=O)n2Cc1ccccc1C#N	·	·	·	–	·
